In all, about 300,000 compounds went through this assay and about 3,200 (1.1%) were called active. The sample holds actives, similar compounds and a random draw of the others, so the mix is not that of the screen. Rule as the data show it: active = inhibition above about 75%; inconclusive = no clear call, values can overlap the other calls; inactive = below that; tested in HMLE shEcad cells.
Assay: growth suppression of cancer stem-like cells – cell-based, luminescence, primary screen (AID 2717)
Settings: cancer stem cell-like cells viability, at 7.5 µM, stronger effect = higher value
For `Cc1cccc(NC(=O)c2ccc(S(=O)(=O)N(C)c3ccccc3)cc2)n1`, the inhibition was -22% (inactive). In the case of `CCCC(=O)Nc1nc2ccc(NC(=O)c3cccnc3)cc2s1`, the inhibition is reported as 47.6% (inactive). In the case of `CC(CNC(=O)Cn1cnc2c(OCc3ccccc3)ncnc21)c1ccccc1` (stereo unspecified), the inhibition is reported as -8.55% (inactive). For `Cc1ccc(SCc2c(C(=O)N/N=C/c3cccnc3)nnn2-c2nonc2N)cc1`, the inhibition was 1.7% (inactive). With `COC(=O)CSc1ncnc2c1cnn2-c1ccc(C)cc1C` the inhibition was 8.04% (inactive). In the case of `Cc1ccc(S(=O)(=O)N2[C@@H](c3cccc4ccccc34)C(C(=O)O)=C[C@H]2C(C)(C)C)cc1`, the inhibition is reported as 11.1% (inactive). For `COc1cc(/C=N/O)cc(Br)c1OS(=O)(=O)c1ccc(C)cc1`, the inhibition was -11.5% (inactive). With `CCCCN(CCCC)CCC(O)c1cc2c(Cl)cc(Cl)cc2c2cc(C(F)(F)F)ccc12` (stereo unspecified) the inhibition was 95.2% (active). With `CCCCn1c(SCC(=O)NCC2CCCO2)nc2ccc(N3CCOCC3)cc2c1=O` (stereo unspecified) the inhibition was 34.5% (inactive). For `O=C(CCNC(=O)c1ccc(Cl)cc1)NC1CCCc2ccccc21` (stereo unspecified), the inhibition was 27% (inactive). For `C=C(C)COc1ccc(-c2n[nH]c(C)c2-c2ccccc2)c(O)c1`, the inhibition was -11.5% (inactive). In the case of `CCOCc1c(C(=O)N2CCN(Cc3ccc(Br)s3)CC2)oc2ccccc12`, the inhibition is reported as -4.05% (inactive). In the case of `C[C@H]1COC(=O)[C@H](CC(=O)OC(C)(C)C)C/C=C\C[C@@H](CC(=O)N[C@H](CO)Cc2ccccc2)C(=O)N1`, the inhibition is reported as -29.3% (inactive). In the case of `COc1ccccc1C(=O)COC(=O)COc1ccc(C#N)cc1`, the inhibition is reported as 2.49% (inactive). With `O=S(=O)([N-]c1nc2ccccc2nc1-[n+]1ccc(Cc2ccccc2)cc1)c1ccc(Br)s1` the inhibition was 98.5% (active). With `CN(CCc1ccccc1)C(=O)c1cccc(NC(=O)Cc2ccc([N+](=O)[O-])cc2)c1` the inhibition was -6.88% (inactive). With `CN(C(=O)COC(=O)CCCc1c[nH]c2ccccc12)c1c(N)n(Cc2ccccc2)c(=O)[nH]c1=O` the inhibition was -11.7% (inactive). With `CCOC(=O)[C@H]1[C@H]2COc3ccc(OC)cc3[C@@H]2N2C(=O)c3ccc(F)cc3NC(=O)[C@@]12C` the inhibition was 9.18% (inactive). For `Cc1cccc(N2CCN(C(=O)c3cccc(N4C(=O)C5C6C=CC(C6)C5C4=O)c3)CC2)c1C` (stereo unspecified), the inhibition was 26.5% (inactive). In the case of `CCN(CC)CCCNC(=O)c1cc2c(=O)[nH]c3ccc(C)cc3c2s1`, the inhibition is reported as -3.35% (inactive). For `COc1ccc(/C=C/C(=O)c2ccc(NS(=O)(=O)c3ccc(C)cc3)cc2)cc1O`, the inhibition was 99.8% (active). With `O=S(=O)(c1ccccc1)c1nc(-c2ccccc2)oc1NCCCN1CCOCC1` the inhibition was -5.33% (inactive). For `O=C(CN1C(=O)NC2(CCOc3ccccc32)C1=O)Nc1cccc([N+](=O)[O-])c1` (stereo unspecified), the inhibition was 0.94% (inactive). With `C[C@H]1CN([C@@H](C)CO)C(=O)Cc2cc(NC(=O)Cc3ccccc3)ccc2O[C@H]1CN(C)S(=O)(=O)c1cccs1` the inhibition was -17% (inactive). For `C=CCC[C@H](Cc1ccc(F)cc1)C(=O)OC[C@@H](Cc1c[nH]c2ccccc12)NC(=O)[C@H](CC=C)CC(=O)N[C@H](CO)Cc1ccccc1`, the inhibition was 24.2% (inactive). In the case of `COc1cc(/C=C/C(=O)OCC(=O)NCCCc2ccccc2)ccc1O`, the inhibition is reported as 14.6% (inactive). With `CC1(C)Cc2ccccc2/C(=C/C(=O)c2ccccc2)N1` the inhibition was 78.5% (active). For `O=C(CN1CCN(c2ccc(F)cc2)CC1)Nc1ccccc1`, the inhibition was -1.5% (inactive). In the case of `CCc1c(C)sc(NC(=O)/C=C/c2ccc3c(c2)OCO3)c1C(=O)OC`, the inhibition is reported as 96.5% (active). With `Oc1ccc(CN2CCN(c3ncccn3)CC2)cc1` the inhibition was -8.35% (inactive). For `O=C1NC(=Nc2ccc(Cl)cc2)SC1Cc1cccc(Cl)c1Cl` (stereo unspecified), the inhibition was 76.5% (active). In the case of `CCCCCCOc1ccc(OC(=O)c2cccnc2)cc1`, the inhibition is reported as 86.1% (active). With `CCCCn1c(-c2cccc(C)c2)nc2cc3[nH]c(=O)c(C(C)C)nc3cc21` the inhibition was 75.5% (active). For `COc1cc(OC)cc(-c2c(-c3cccs3)c3cc(-c4ccc(OC)nc4)ccc3n2C)c1`, the inhibition was 30.1% (inactive). In the case of `O=C(Cc1ccc(Cl)c(Cl)c1)Nc1ccc(SC(F)F)cc1`, the inhibition is reported as 75.2% (active). With `C/C(=N\NC(=S)NCc1ccccc1)c1ccc(Cl)cc1` the inhibition was 41.6% (inactive). For `O=C(CCCOc1ccccc1)NNC(=O)c1ccc(Cl)cc1`, the inhibition was -7.46% (inactive). With `CCCCCCC(=O)Nc1nc(C)c(-c2csc(Nc3cc(Cl)ccc3OC)n2)s1` the inhibition was 5.64% (inactive). With `O=C(OCC(=O)N1CCN(C(=O)c2ccco2)CC1)c1c(Cl)cccc1Cl` the inhibition was -3.78% (inactive). For `CC(NC(=O)COC(=O)c1ccc2ccccc2n1)c1ccccc1` (stereo unspecified), the inhibition was 2.66% (inactive). In the case of `COc1cc(SC#N)ccc1N=Cc1c(C)[nH]n(-c2ccc(C)cc2)c1=O`, the inhibition is reported as 84.4% (active). In the case of `CC(=O)C1C(c2ccc(Cl)cc2)NC(=O)NC1(O)C(F)(F)F` (stereo unspecified), the inhibition is reported as -6.38% (inactive). With `Cc1ccc(NNC(=O)c2c(F)cccc2Cl)cc1Cl` the inhibition was -4.9% (inactive). In the case of `O=C(CCc1ccc(S(=O)(=O)N2CCOCC2)cc1)OCC(=O)c1ccc(Br)cc1`, the inhibition is reported as 7.19% (inactive). For `O=C(Nc1ccccc1Cl)Nn1cnnc1`, the inhibition was -3.82% (inactive). For `CC(=O)[C@@]12O[C@@H]1C[C@H]1[C@@H]3CC[C@H]4C[C@@H](O)CC[C@]4(C)[C@H]3CC[C@@]12C`, the inhibition was -0.101% (inactive). For `CCN(CC)c1ccc(/C=N/NC(=O)CNC(=O)c2cccnc2)cc1`, the inhibition was -7.16% (inactive). In the case of `CCCCn1c(CCCNC(=O)CC)nc2ccccc21`, the inhibition is reported as -2.03% (inactive). With `CCCC(=O)Nc1ccc(C(=O)N/N=C/c2ccc[nH]2)cc1` the inhibition was 110% (active). With `Cc1ccc(-c2csc(NC3OC(=O)c4ccccc43)n2)cc1` (stereo unspecified) the inhibition was -24.8% (inactive). In the case of `CCOc1ccccc1Nc1ccc2nonc2c1[N+](=O)[O-]`, the inhibition is reported as -3.74% (inactive). In the case of `Cc1cccc(NC(=O)CN2CCN(C(=O)C3CCN(C(=O)/C=C/c4ccccc4)CC3)CC2)c1C`, the inhibition is reported as -8.71% (inactive). In the case of `Clc1cccc(CN2COc3c(cc(Cl)c4cccnc34)C2)c1`, the inhibition is reported as 118% (active). For `O=C(COc1ccc([N+](=O)[O-])cc1Cl)Nc1ccc2[nH]c(=O)[nH]c2c1`, the inhibition was -8.82% (inactive). With `Cc1noc(C)c1NC(=O)Nc1ccc2c(c1)C(=O)N([C@H](C)CO)C[C@H](C)[C@@H](CN(C)S(=O)(=O)c1cn(C)cn1)O2` the inhibition was -15.6% (inactive). With `Cc1cc(C(=O)OCC(=O)N2C(C)CCCC2C)c2ccccc2n1` (stereo unspecified) the inhibition was -3.37% (inactive). With `Cc1nnsc1C(=O)N/N=C/c1ccccc1Cl` the inhibition was -13.9% (inactive). For `CCOC(=O)C1CCCN(C(=O)CSc2nnc3nc(C)cc(C)n23)C1` (stereo unspecified), the inhibition was 8.11% (inactive). In the case of `O=C(CSc1ncnc2sccc12)NC1CCS(=O)(=O)C1` (stereo unspecified), the inhibition is reported as -16.5% (inactive). In the case of `Cc1ccc(Br)c(NS(=O)(=O)c2cccc(C(=O)N3CCNC(=O)C3)c2)c1`, the inhibition is reported as -15.2% (inactive). In the case of `Cc1ccc(C)c(S(=O)(=O)N2CCN(C(=O)Nc3ccccc3)CC2)c1`, the inhibition is reported as -18.4% (inactive). With `CC(NC(=O)c1ccc(N2CCNCC2)c([N+](=O)[O-])c1)C12CC3CC(CC(C3)C1)C2` (stereo unspecified) the inhibition was 86.5% (active). For `CC[C@@H]1Cc2cc(O)ccc2C2=C1c1ccc(O)cc1C[C@H]2CC`, the inhibition was 102% (active). With `COc1cccc2sc(Nc3nc(C)c(C(C)=O)s3)nc12` the inhibition was 17.8% (inactive). For `O=c1ccc2c(-c3ccccc3S(=O)(=O)O)c3ccc(O)c(O)c3oc-2c1O`, the inhibition was 25.4% (inactive). With `CCOC(=O)c1c(-c2ccccc2)oc2cc(Br)c(O)c(C=O)c12` the inhibition was 100% (active). For `O=C(COC(=O)CSc1ccccc1)Nc1ccc(F)cc1F`, the inhibition was -0.0328% (inactive). For `COc1ccc(Cc2nc(-c3ccccn3)no2)cc1OC`, the inhibition was -15.9% (inactive). With `Oc1c(C=Nc2cccc3nsnc23)ccc2ccccc12` the inhibition was 87.2% (active). In the case of `COc1cc(OC)cc(C(=O)NCC(=O)OCC(=O)NC(C)CCc2ccccc2)c1` (stereo unspecified), the inhibition is reported as -13.2% (inactive). With `O=C(O)c1cccc(S(=O)(=O)Nc2ccc(O)cc2Sc2nc3ccccc3s2)c1` the inhibition was -15.7% (inactive). For `CNC(=S)N/N=C/c1cn(Cc2ccc(C)cc2)c2ccccc12`, the inhibition was 109% (active). In the case of `Cc1c(Cl)cnc(NC(=O)COC(=O)C2CCCC2)c1Cl`, the inhibition is reported as -15.8% (inactive). For `COc1cc(OC)cc(-c2c(C#Cc3ccsc3)c3cc(-c4ccc(OC)cc4F)ccc3n2C)c1`, the inhibition was 0.462% (inactive). With `COc1ccc(C(=O)COC(=O)C(O)c2ccccc2)c(OC)c1` (stereo unspecified) the inhibition was 3.81% (inactive). For `CC(=O)Nc1cccc(Nc2nc(-c3cccs3)nc3ccccc23)c1`, the inhibition was 33.9% (inactive). With `O=C(CCc1ccccc1)Nc1ncc([N+](=O)[O-])s1` the inhibition was 23.5% (inactive). With `COc1ccc(C2(C)ON(c3ccccc3C(F)(F)F)C2=O)cc1` (stereo unspecified) the inhibition was 6.61% (inactive). For `Cc1cc(N=Nc2ccc3ccccc3c2)ccc1O`, the inhibition was 112% (active). For `O=C(COC(=O)c1cccs1)Nc1ccccc1Cl`, the inhibition was -12.7% (inactive). In the case of `Cc1ccc(C(=O)NCC(=O)NC2CC2)cc1`, the inhibition is reported as -14.8% (inactive). With `CN(c1ccccc1)S(=O)(=O)c1cc(C(=O)N2CCN(c3ncccn3)CC2)ccc1Cl` the inhibition was 3.3% (inactive). In the case of `CCOC(=O)[C@H]1[C@H]2COc3ccccc3[C@@H]2N2C(=O)CN(Cc3ccccc3)C(=O)[C@@]12C`, the inhibition is reported as -9.72% (inactive). For `O=C(COC(=O)/C=C/c1ccc(Br)o1)Nc1cccc(S(=O)(=O)N2CCOCC2)c1`, the inhibition was -14.4% (inactive). With `Cc1ccc(NC(=O)C2CCC(C(C)(C)C)CC2)cc1S(=O)(=O)N1CCOCC1` (stereo unspecified) the inhibition was 45.1% (inactive). For `O=C(CN1C(=O)NC2(CCCCCC2)C1=O)Nc1ccc([N+](=O)[O-])cc1`, the inhibition was -18.6% (inactive). With `O=C(/C=C(O)/C=C/c1ccc(O)cc1)/C=C/c1ccc(O)cc1` the inhibition was 44.3% (inactive). With `CCCCCCCCCCOC(=O)Cn1c(COc2cccc(OC)c2)[n+](C)c2ccccc21` the inhibition was 104% (active). In the case of `COc1cccc(/C=C2\C=C(c3ccc(C)cc3)OC2=O)c1OC(C)=O`, the inhibition is reported as -0.631% (inactive). In the case of `COc1cccc(CNC(=O)CCCC(=O)Nc2cccc([N+](=O)[O-])c2)c1`, the inhibition is reported as -9.18% (inactive). In the case of `O=C(COC(=O)c1c2c(nc3ccccc13)/C(=C\c1cccs1)CCC2)Nc1ccccc1Cl`, the inhibition is reported as 73.5% (inactive).
